This is one part of the list. Calls of active or inactive are those of the source.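 The calls were made as follows: active = quenching, a falling signal, with AC50 below a set limit tied to the top valid dose (actives reach about 32 µM in these data); inconclusive = no clear call, values can overlap the other calls; inactive = rising signal, and the rest.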

The nature of this experiment: compounds quenching DiI signal without cells – biochemical, cherry-pick samples, plate reader fluorescence, artefact control for SR-BI HDL uptake inhibitor project, dose response (AID 540326). Conditions: cell-free DiI-HDL fluorescence quenching, 30 min; series mostly up to 35 µM.
On to `C=CCCC(=O)Nc1nc(C)c(-c2csc(Nc3ccc(Cl)cc3)n2)s1`, for which the AC50 is 2190 nM (active).

For `COC(=O)C1=CN(c2ccc(F)c(F)c2)C=C(C(=O)OC)C1c1ccc([N+](=O)[O-])cc1`, the AC50 result was “inactive”.

In the case of `Cc1cc(NC(=O)Nc2ccccc2)n(-c2ccccc2)n1`, the AC50 result is “inactive”.

For `CC(C)OCCCNC(=O)c1ccc(C2SCC(=O)N2Cc2ccco2)cc1` (centres undefined), the AC50 result is “inactive”.

`CCCCC(=O)Nc1nc(C)c(-c2csc(Nc3ccc(Cl)cc3)n2)s1`: the AC50 is 1930 nM (active).

`O=C(Nc1ccc(-c2csc(Nc3cccc(C(F)(F)F)c3)n2)cc1)c1cccc(C(F)(F)F)c1`: the AC50 was 435 nM (active).

Consider `CCCC(=O)Nc1ccc(Cl)c(NC(=O)c2ccc(Br)o2)c1`, for which the AC50 entry was “inactive”.

In the case of `CCOc1ccc(OCCSc2nc3ccccc3n2CC(=O)O)cc1`, the AC50 entry is “inactive”.

Turning to `CCCC(=O)N1c2ccc(-c3csc(N)n3)cc2CC1C` (centres undefined), the AC50 result is “inactive”.

Turning to `O=c1cc(N2CCCCC2)c(-c2ccccc2)nn1Cc1cccc(F)c1`, the AC50 entry was “inactive”.

Turning to `CCCOC(=O)c1[nH]c2c(c1C)C(=O)CC(c1cc(OC)c(OC)c(OC)c1)C2` (centres undefined), the AC50 entry is “inactive”.

On to `Cc1cccc(N2CCN(C(=O)CN(C)S(=O)(=O)c3ccc4c(c3)CCC(=O)N4)CC2)c1C`, for which the AC50 result is “inactive”.

As for `CCOC(=O)c1[nH]c2c(c1-c1ccccc1)C(=O)CC(c1ccc(Cl)cc1)C2` (centres undefined), the AC50 entry is “inactive”.

Take `O=C(NC1CC2CCCC(C1)N2C(=O)N1CCCCC1)C1CCCCC1` (centres undefined): the AC50 entry is “inactive”.

As to `O=C(Nc1cccc(NC(=O)N2CCN(c3ccccc3)CC2)c1)N1CCN(c2ccccc2)CC1`, the AC50 entry is “inactive”.

Consider `COc1cccc(N(CC(=O)NC2CCCC2)C(=O)Cn2nnc(-c3ccc(C)cc3)n2)c1`, for which the AC50 entry is “inactive”.

As to `CCCOC1CCCN(C(=O)c2cc(COc3cncc(Cl)c3)on2)C1` (centres undefined), the AC50 entry is “inactive”.

Consider `CCOc1ccc(NC(=O)CN2CCN(CC(=O)Nc3ccc(OC)cc3)CC2)cc1`, for which the AC50 entry is “inactive”.

Take `O=C(Nc1cccc(NC(=O)c2ccccc2[N+](=O)[O-])c1)c1ccccc1Cl`: the AC50 result was “inactive”.

In general, AC50 refers to the concentration giving half of the maximal activity seen.

The values are drawn from PubChem BioAssay AID540326 (Broad Institute, 2011).
